Compounds with a hit are over-represented: about 3.4% of the library has one in this group of screens.
FBW7 act = FBW7 E3 ligase activators, primary screen, biochemical, AlphaScreen, human | F-box/WD repeat-containing protein 7 (Homo sapiens), Q969H0 | AlphaScreen FBW7–phospho-cyclin E peptide binding, activator screen | normalized activity (activation), % at 26.1 µM | 650,000 tested, 0.13% active; in the data active = normalized activity above about 1.9%;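 also: purified mutant Fbw7 with reduced substrate affinity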
MITF primary = MITF inhibitors, primary screen, biochemical, AlphaScreen, human. AlphaScreen MITF homodimerization, bead proximity signal. inhibition, % at 2.6 µM. 650,000 tested, 0.91% active. AID 1259374, 2018; in the data active = inhibition above about 50%;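 also: 0% = vehicle wells with protein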
TEAD-YAP inh = TEAD-YAP interaction inhibition, primary screen, TEAD-YAP interaction inhibitor project, luminescence, HEK-TIYL cells | inhibition, % at 9.12 µM | 640,000 tested, 1.4% active | TEAD-Gal4/YAP UAS-luciferase luminescence; in the data active = inhibition above about 32%;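 also: 0% = median of test compound wells and 100% = reference inhibitor wells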
GPR151 ag = activators of human GPR151, primary screen, cell-based, PathHunter beta-arrestin, luminescence; G-protein coupled receptor 151 (Homo sapiens), Q8TDV0; PathHunter beta-arrestin GPR151 cells; activation, % at 11.2 µM; 650,000 tested, 1% active; in the data active = activation above about 4.9%;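 also: 0% = median of compound wells and 100% = cells with positive control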
GPR151 conf act = GPR151 activators, triplicate retest, confirmation, cell-based, PathHunter beta-arrestin, luminescence | GPR151 PathHunter beta-arrestin cells, 90 min; % of EA-reagent control over plate median | 6,700 tested, under 10 active | activation, % at 11.2 µM | AID 1508609, 2020 | shares compounds with GPR151 ag;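 active = mean percent activation across replicates above the confirmation screen cutoff of 4.91%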
GPR119 counter = GPR119 activators in beta-arrestin cells, counter-screen for GPR151 activator project, cell-based, PathHunter beta-arrestin, luminescence, triplicate. activation, % at 11.2 µM. 90 min; 0 = compound-well median, 100 = enzyme-acceptor control. 6,700 tested, 0.3% active. shares compounds with GPR151 ag. AID 1508611, 2020;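 active = mean percent activation in the counterscreen above 29.09%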;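 also: counterscreen on off-target GPR119 to flag nonselective hits from the GPR151 activator screen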
Target sequence (Q8TDV5 whole entry, looked up): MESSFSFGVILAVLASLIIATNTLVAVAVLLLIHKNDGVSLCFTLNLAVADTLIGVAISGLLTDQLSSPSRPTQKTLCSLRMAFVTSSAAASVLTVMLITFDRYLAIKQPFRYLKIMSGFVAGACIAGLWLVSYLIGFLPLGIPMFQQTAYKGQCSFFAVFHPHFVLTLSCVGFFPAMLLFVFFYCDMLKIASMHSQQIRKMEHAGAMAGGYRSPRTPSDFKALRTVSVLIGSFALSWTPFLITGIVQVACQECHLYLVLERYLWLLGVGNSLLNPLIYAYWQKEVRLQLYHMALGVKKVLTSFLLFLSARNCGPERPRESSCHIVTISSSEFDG
* hit, by the source's call; . = no result given.

SMILES	FBW7 act	MITF primary	TEAD-YAP inh	GPR151 ag	GPR151 conf act	GPR119 counter
CCc1cc2c(cc3c(=O)n(CC(=O)NCc4ccccc4Cl)ncn32)s1	0	-11	9	1	.	.
CC(NC(=O)c1cnc2scc(C(C)(C)C)n2c1=O)c1ccccc1 (centres undefined)	0	-2	4	7.4*	1	6
Cc1cc2oc(C(=O)NCCc3ccc(S(N)(=O)=O)cc3)c(C)c2cc1C	0	9	10	10.0*	1	-3
CC1CCN(C(=O)C2=CC(c3cccs3)=NS(=O)(=O)N2C)CC1	0	-6	5	5.4*	-1	-13
NS(=O)(=O)c1ccccc1NC(=O)c1c(O)c2cccc3c2n(c1=O)CC3	0	-5	-9	5.2*	-1	-10
Cc1ccc(S(=O)(=O)C(CNC(=O)C(C)C)c2ccco2)cc1 (centres undefined)	0	11	-7	0	.	.
O=C(NCc1ccco1)C1CC(=O)N(c2ccc(F)cc2)C1 (centres undefined)	0	1	0	-1	.	.
CC(C)N(CCNc1nc(-c2cccs2)nc2c1ncn2C(C)C)C(C)C	0	-2	15	0	.	.
COC(=O)Cn1c(-c2ccccc2Cl)nc2sc3c(c2c1=O)CCCC3	0	-11	-10	0	.	.
C=CCNc1nc(Cl)nc(NCCC2=CCCCC2)n1	0	0	-5	5.1*	-1	-12
O=C(CSc1nccc(=O)[nH]1)Nc1nccs1	0	7	-1	6.5*	0	11
CCOC(=O)c1c(/N=c2\oc3ccc4ccccc4c3cc2C(N)=O)sc2c1CCCC2	0	-6	-5	0	.	.
COc1cccc(OC/C(O)=C(\C#N)c2nc3ccccc3[nH]2)c1	0	0	-1	5.2*	0	1
COc1cc2nc(=S)n3[nH]c(CCn4c(C)nc5ccccc54)nc3c2cc1OC	0	7	-2	5.5*	0	-2
Cc1nc(SCC(=O)Nc2cc(C)on2)c2c(-c3cccs3)csc2n1	0	6	1	1	.	.
Cc1nc(SCC(=O)NC(=O)NCc2ccco2)c2c(-c3cccs3)csc2n1	0	11	2	5.0*	1	4
CCOc1ccc(CN2CCNC(=O)C2CC(=O)NCCSc2nnc(C)s2)cc1 (centres undefined)	0	0	-8	-2	.	.
S=C(NCCN1CCOCC1)Nc1cccc2cnccc12	0	-11	-8	0	.	.
CC/C(C)=C(\C#N)c1nc2ccccc2[nH]1	0	-5	-44	5.7*	1	11
COCC1CCCCN1C(=O)CC1(c2ccccc2)CC(=O)N(CCc2ccccn2)C1=O (centres undefined)	1	17	-2	5.4*	0	8
CC(C)(C)C(=O)NC(=S)N1CCOCC1	0	-8	-3	1	.	.
Cc1c(NC(=O)Cc2ccc(Cl)cc2)c(=O)n(-c2ccccc2)n1C	0	-23	16	0	.	.
Cc1c(Cl)cccc1NC(=O)CSc1nccc(=O)[nH]1	0	6	11	5.3*	0	10
Cc1cc(C)cc(OCC(=O)Nc2ccc(S(=O)(=O)Nc3nc(C)cc(C)n3)cc2)c1	0	-2	1	0	.	.
O=C1C(c2ccc(F)cc2)N(C2CCCCC2)C(=O)CN1C1CCCCCC1 (centres undefined)	1	6	11	8.6*	3	9
SMILES	FBW7 act	MITF primary	TEAD-YAP inh	GPR151 ag	GPR151 conf act	GPR119 counter
COCCNC(=O)CCSCc1ccccc1Cl	0	1	-5	1	.	.
Cc1cc(F)ccc1S(=O)(=O)Nc1ccc2c(c1)CCCN2C(=O)C(C)C	0	23	12	0	.	.
CC(=O)C1=C(C)N(Cc2ccccc2)C(=O)N[C@@H]1c1cccc(C(F)(F)F)c1	0	-2	.	0	.	.
COc1ccc(N=C2SC(CC(=O)Nc3ccc(OC)cc3OC)C(=O)N2C)cc1 (centres undefined)	0	-4	0	6.6*	4	2
COc1ccc(C2=CC(c3cc(OC)c(OC)c(OC)c3)n3nnnc3N2)cc1 (centres undefined)	0	16	61*	7.3*	0	-10
Cc1c(NC(=O)CCSc2ccc(Cl)cc2)c(=O)n(-c2ccccc2)n1C	0	-1	4	5.2*	-1	-12
CC1CCN(c2nc3c(c(=O)[nH]2)CCN(Cc2cccc4nccnc24)C3)CC1	0	-6	5	7.4*	1	6
CCNC(=O)CC1SC(=Nc2ccc(OC)cc2)N(C)C1=O (centres undefined)	0	-8	-10	-2	.	.
O=C(Nc1nc2c(s1)CCCC2)C1CN(c2nc3ccccc3s2)C1	0	3	-17	9.8*	0	-1
CC(C)(C)OC(=O)N1CCC(c2nc(-c3ccncc3)no2)CC1	0	-13	4	2	.	.
COc1ccc(OCc2nc3c4cc(OC)c(OC)cc4nc(=S)n3[nH]2)cc1	0	-1	1	1	.	.
COC(=O)C1=C(C)N(Cc2ccccc2)C(=O)N[C@H]1c1cccc(C(F)(F)F)c1	0	-10	.	8.6*	-1	-10
O=C(NCc1ccccc1F)C1CN(c2nc3ccccc3s2)C1	0	2	-36	1	.	.
COc1ccccc1OC(C)C(=O)Nc1c(C)n(C)n(-c2ccccc2)c1=O (centres undefined)	0	9	13	6.7*	0	0
O=C(Nc1nc(-c2ccccc2)c(C(=O)c2ccccc2)s1)c1cc(Cl)ccc1[N+](=O)[O-]	0	0	1	1	.	.
COc1ccc2oc(=O)cc(CN3CCCCC3)c2c1	0	10	5	0	.	.
CC(C)(C)OC(=O)N1CCCC(c2nc(-c3ccncc3)no2)C1 (centres undefined)	0	-5	-6	5.5*	0	10
CCN(CC)c1cc(NCCO)c([N+](=O)[O-])c2nonc12	0	16	5	5.9*	-1	-12
CCN1CCN(C(=O)NCc2noc3ccc(C)cc23)CC1	0	7	9	-1	.	.
CCOC(=O)CN1C(=O)N[C@@H](c2cccc(C(F)(F)F)c2)C(C(C)=O)=C1C	0	4	.	10.0*	1	12
COc1ccccc1C1CC(c2ccc(C)cc2)=NN1C(=O)CCCC(=O)O (centres undefined)	0	5	13	-2	.	.
Cc1ccc(N2CC(C(=O)Nc3ccccc3C(=O)NC(C)C)CC2=O)cc1 (centres undefined)	0	-14	-4	6.3*	0	22
